TEAD-YAP inh = TEAD-YAP interaction inhibition. HEK-TIYL cells, TEAD-Gal4/YAP UAS-luciferase luminescence. inhibition, % at 9.12 µM. actives 1.4% (n = 640,000); in the data active means inhibition above about 32%;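 further: 0% = median of test compound wells and 100% = reference inhibitor wells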
FBW7 act = activators of human E3 ligase FBW7; normalized activity (activation), % at 26.1 µM; Q969H0; AID 1259310; AlphaScreen FBW7–phospho-cyclin E peptide binding, activator screen; actives 0.13% (n = 650,000); in the data active means normalized activity above about 1.9%;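 further: purified mutant Fbw7 with reduced substrate affinity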
MITF primary = human MITF inhibition, primary screen; O75030; AlphaScreen MITF homodimerization, bead proximity signal; inhibition, % at 2.6 µM; actives 0.91% (n = 650,000); AID 1259374; in the data active means inhibition above about 50%;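 further: 0% = vehicle wells with protein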
Target sequence (O75030 whole entry, looked up): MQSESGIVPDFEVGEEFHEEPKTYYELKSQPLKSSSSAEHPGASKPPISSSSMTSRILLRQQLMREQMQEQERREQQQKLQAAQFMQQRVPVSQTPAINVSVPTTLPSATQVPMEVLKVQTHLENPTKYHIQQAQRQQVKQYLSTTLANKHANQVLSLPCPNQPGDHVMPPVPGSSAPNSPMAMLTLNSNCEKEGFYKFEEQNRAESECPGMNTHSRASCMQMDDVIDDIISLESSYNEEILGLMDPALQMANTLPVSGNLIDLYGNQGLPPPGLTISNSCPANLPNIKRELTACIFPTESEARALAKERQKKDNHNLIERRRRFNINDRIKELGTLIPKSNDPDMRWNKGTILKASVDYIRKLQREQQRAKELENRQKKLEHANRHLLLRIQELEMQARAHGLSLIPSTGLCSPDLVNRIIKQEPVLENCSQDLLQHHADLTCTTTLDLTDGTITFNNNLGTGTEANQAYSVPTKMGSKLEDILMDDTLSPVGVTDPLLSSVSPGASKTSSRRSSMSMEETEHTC
GPR151 activ = activators of human GPR151; PathHunter beta-arrestin GPR151 cells, luminescence; activation, % at 11.2 µM; actives 1% (n = 650,000); AID 1508602; in the data active means activation above about 4.9%;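 further: 0% = median of compound wells and 100% = cells with positive control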
MITF inh conf = human MITF inhibition, confirmation; actives 16% (n = 4,700); shares compounds with MITF primary; AlphaScreen MITF homodimerization, biotin/His-MITF beads; inhibition, % at 2.6 µM;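 active means inhibition above a cutoff derived from the DMSO control wells, cut at about 28% in these data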;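 further: 0% = MITF dimer wells with DMSO only; inhibitors lower the bead chemiluminescence by keeping MITF from dimerizing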
AlphaScreen intf2 = counter-screen: compounds optically interfering with AlphaScreen; actives 7.6% (n = 4,700); LysRS AlphaScreen counterscreen, signal interference, triplicate; inhibition, % at 2.6 µM; shares compounds with MITF primary;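 active means inhibition above a cutoff derived from the DMSO control wells, cut at about 30% in these data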
* = called active by the depositor; . = no result shown. An excerpt weighted towards active compounds, which were near 3.5% of everything screened.

SMILES | TEAD-YAP inh | FBW7 act | MITF primary | GPR151 activ | MITF inh conf | AlphaScreen intf2
c1ccc(CCCN2CCN(Cc3ccncc3)CC2)cc1 | 6 | 0 | 69* | 0 | -9 | -7
CC(C)(C)c1ccccc1OCCCN1CCNCC1 | -15 | 0 | 60* | -1 | 3 | 4
CCN1/C(=C/C(=C(C#N)C#N)C(F)(F)F)C=Cc2ccccc21 | 2 | 0 | 8 | 0 | . | .
Cc1ccc(C(=O)Nc2ccc3c(c2)OCCO3)cc1 | 0 | 0 | -19 | 1 | . | .
CC1CCCCC1NCc1ccc([N+](=O)[O-])cc1 (stereo not drawn) | 7 | 0 | 75* | 0 | -9 | -4
CCN(CC)c1ccc(C(=O)NCCO)cc1 | -9 | 0 | 14 | 0 | . | .
CCn1c(CSCc2ccc(F)cc2)nnc1SCC(=O)Nc1nc(C)cs1 | 9 | 0 | -11 | 0 | . | .
O=C(c1ccccc1)N1CCN(C(=O)c2cccnc2)CC1 | 14 | 0 | 8 | 1 | . | .
O=C(N/N=C/c1c(O)ccc2ccccc12)C(=O)N1CCCC1 | 16 | 0 | -96 | 1 | . | .
Cc1cccc(CN2CCN(c3ncccn3)CC2)c1 | -12 | 0 | 54* | 3 | 7 | 10
CCS(=O)(=O)N1CCN(Cc2ccccc2OC)CC1 | 3 | 0 | 58* | -1 | 7 | 11
COc1cccc(CNc2ccc(F)c(F)c2)c1O | -35 | 0 | -8 | 0 | . | .
O=C(c1csc(-c2cc3ccccc3[nH]2)n1)N1CCOCC1 | -16 | 0 | 13 | -1 | . | .
COc1cccc(/C=c2/sc3n(c2=O)C(N)=C(C#N)C(c2cccc(OC)c2)C=3C#N)c1 (stereo not drawn) | 6 | 1 | 22 | -1 | . | .
N#CCc1ccc(NC(=O)c2ccccc2Cl)cc1 | -16 | 0 | -3 | 0 | . | .
Cc1cc(C)c(OCCOCCN2CCNCC2)c(C)c1 | -1 | 0 | 10 | -1 | . | .
Cc1ccc(N(CC(=O)NC(C(C)C)C(C)C)S(C)(=O)=O)cc1C | 12 | 0 | 68* | 2 | 7 | 14
COC(=O)C(C)CN1CCN(C)CC1 (stereo not drawn) | -3 | 0 | 60* | 0 | -23 | -6
COc1ccc(CN2CCN(C(=O)CCC3CCCC3)CC2)c(OC)c1 | 2 | 0 | 48 | 0 | . | .
Cc1cc(C)nc(Nc2ccc(C)c([N+](=O)[O-])c2)n1 | -13 | 0 | 21 | 0 | . | .
O=S(=O)(NCC(c1cccs1)S(=O)(=O)c1ccc(Cl)cc1)c1cccs1 (stereo not drawn) | 6 | 1 | 73* | 0 | 18 | 3
COC(=O)c1ccc2nc(C)cc(Nc3ccc(OC)cc3)c2c1 | -6 | 0 | 5 | 0 | . | .
COc1cccc(C(=O)N2CCN(Cc3cccc(Br)c3)CC2)c1 | 10 | 1 | 54* | -2 | -3 | -2
COc1ccc(C2C=C(c3cccs3)Nc3nc(CCCO)nn32)cc1 (stereo not drawn) | 0 | 0 | -3 | 3 | . | .
CC1CCCC(N2CCN(Cc3ccco3)CC2)C1 (stereo not drawn) | -6 | 0 | 74* | 0 | -1 | 1
SMILES | TEAD-YAP inh | FBW7 act | MITF primary | GPR151 activ | MITF inh conf | AlphaScreen intf2
COc1ccccc1-c1c(C)nn2c(NCc3cccs3)cc(C)nc12 | -5 | 0 | 54* | 1 | 1 | 14
Cc1ccccc1-n1nc2c(c1NC(=O)c1ccc(Br)cc1)CSC2 | 7 | 0 | 7 | 0 | . | .
Cc1ccc(-c2nc3cc(NC(=O)c4cccnc4)ccc3o2)cc1C | -34 | 0 | 63* | 1 | 7 | 10
Cc1cc(C)nc(N(C(=O)C2CC2)c2ccccc2)n1 | -2 | 0 | 7 | -1 | . | .
CN(C)CCNCCCOc1ccccc1-c1ccccc1 | -1 | 0 | 74* | 1 | 2 | 22
CCOC(=O)c1ccc(N=Cc2ccc(O)c(OC)c2)cc1 | 7 | 1 | -2 | -1 | . | .
CC(=O)Nc1ccnn1C1CCN(Cc2cccc(OC3CCCC3)c2)CC1 | 4 | 0 | 56* | -2 | 3 | 15
CS(=O)(=O)N(CC(=O)Nc1ccccc1C(F)(F)F)c1ccc2c(c1)OCO2 | 6 | 0 | -10 | 2 | . | .
COc1ccccc1CN1CCN(Cc2ccccn2)CC1 | -1 | 0 | 65* | 1 | 1 | 16
